An excerpt weighted towards active compounds, which were near 3.1% of everything screened.
PP1 counter – blocks human PP1-alpha phosphatase, a PP5 counter-screen. purified PP1alpha, OMFP fluorescence. inhibition, % at 6.7 µM. 320,000 compounds, 0.9% hits;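 active = inhibition above the mean inhibition of all tested compounds plus 3 SD, computed separately for each screening campaign, cut at about 15% in these data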
SKKanGAS inh – SKKanGAS growth inhibition; 300,000 compounds, 1.3% hits; S. pyogenes SKKanGAS, kanamycin growth, BacTiter-Glo, 6 h; inhibition, % at 7.5 µM;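 active = mean replicate score, as percent of positive control median, at least 50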;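 also: strain carries kanamycin resistance gene driven by streptokinase promoter and grows in 40 µg/ml kanamycin; loss of luminescence reflects streptokinase promoter inhibition or plain growth inhibition; 0% = median of DMSO wells and 100% = positive control at its reference dose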
PP5 inh – inhibitors of human protein phosphatase 5 (PP5); P53041; purified PP5c, OMFP substrate fluorescence; inhibition, % at 6.7 µM; 320,000 compounds, 0.18% hits; AID 1987;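 active = inhibition above the campaign's mean inhibition across all tested compounds plus 3 SD, cut at about 9.5% in these data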;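 also: 0% = DMSO only and 100% = 100 µM cantharidin control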
Target sequence (P53041 whole entry, looked up): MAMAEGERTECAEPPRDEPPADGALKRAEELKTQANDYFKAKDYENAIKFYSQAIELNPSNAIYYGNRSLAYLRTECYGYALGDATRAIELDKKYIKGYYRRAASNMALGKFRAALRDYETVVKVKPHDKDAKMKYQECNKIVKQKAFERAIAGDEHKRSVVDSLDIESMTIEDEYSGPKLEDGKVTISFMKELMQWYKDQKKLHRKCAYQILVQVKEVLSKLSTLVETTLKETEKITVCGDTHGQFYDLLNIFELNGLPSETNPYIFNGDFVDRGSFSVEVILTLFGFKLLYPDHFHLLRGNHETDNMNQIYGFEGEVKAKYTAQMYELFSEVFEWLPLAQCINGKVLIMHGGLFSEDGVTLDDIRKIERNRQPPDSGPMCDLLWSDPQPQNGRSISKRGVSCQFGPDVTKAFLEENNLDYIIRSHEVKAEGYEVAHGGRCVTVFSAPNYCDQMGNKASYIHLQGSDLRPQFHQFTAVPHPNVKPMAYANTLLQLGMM
Beta cell apopt – blocks beta cell apoptosis | INS-1E cytokine-induced death, ATP luminescence, 48 h; percent of positive-control rescue, neutral wells zero | protection from apoptosis, % (concentration not given with the values) | 300,000 compounds, 0.8% hits;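 active = Every replicate reaches about 75%, or at least half do and their mean reaches it too, limit read from the data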;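 also: 0% = cytokine-treated negative control wells and 100% = positive control rescue; higher means more ATP so stronger rescue from cytokine killing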
CSC inhib – blocks cancer stem cells; AID 2717; cancer stem cell-like cells viability, luminescence; inhibition, % at 7.5 µM; 300,000 compounds, 1.1% hits; in the data active = inhibition above about 75%; tested in HMLE shEcad cells
PP1 inh confirm – confirmation of human PP1 phosphatase inhibitors | shares compounds with PP1 counter | purified PP1alpha, OMFP substrate fluorescence | inhibition, % at 6.7 µM | 1,900 compounds, 52% hits | AID 2358;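 active = mean PP1 inhibition above a set limit taken from the earlier primary screen, cut at about 15% in these data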
PP5 counter – counter-screen for PP1 inhibitors: human PP5 phosphatase inhibition. shares compounds with PP1 counter. purified PP5c, OMFP fluorescence. inhibition, % at 6.7 µM. 1,900 compounds, 4% hits;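 active = mean PP5 inhibition over triplicate wells above about 9.5% taken from the earlier PP1 screen, limit read from the data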
Starred values were filed as active, the others as inactive; x = not tested or not shown.

SMILES	PP1 counter	SKKanGAS inh	PP5 inh	Beta cell apopt	CSC inhib	PP1 inh confirm	PP5 counter
COc1cnc(-c2ccccn2)nc1Sc1ccccc1	55*	91*	11*	50	17	48*	-1
CCOc1ccc(N(CC(=O)N2CCCCCC2)S(=O)(=O)c2ccc(C)cc2)cc1	3	1	2	x	6	x	x
COC(=O)CCC(=O)OC1(C)C(=O)C=C2C=C(C3CC3)N(C3CCCCC3)C=C2C1=O (stereo not given)	5	3	8	-9	-18	x	x
CC(Oc1ccc(Br)cc1)C(=O)Nc1nc(-c2ccccn2)cs1 (stereo not given)	31*	87*	5	x	89*	32*	-2
CCOc1ccccc1C(=O)N[C@H](C(=O)OCc1cc([N+](=O)[O-])cc2c1OCOC2)C(C)C	7	2	3	8	-4	x	x
CCN(CC(=O)Nc1c(F)cccc1F)C(=O)c1ccc2ccccc2n1	-2	-2	-1	-4	7	x	x
Cc1cccc2c1N(CCOc1ccc(C(C)(C)C)cc1)C(=O)C2=O	23*	2	5	-7	10	13	-2
CCO[C@H]1OC(C(=O)N2CCN(Cc3ccc4c(c3)OCO4)CC2)=C[C@@H](c2ccc(C(F)(F)F)cc2)[C@@H]1CCCO	8	7	-5	0	11	x	x
Brc1ccccc1OCCN1CCCC1	-4	-3	0	x	x	x	x
COc1ccc(CC(=O)Oc2ccc(C(C)(C)C)cc2)cc1S(=O)(=O)N1CCOCC1	-1	21	4	-11	-7	x	x
Cc1cc(C)c(O)c(-c2cc(C(=O)Nc3cccnc3)[nH]n2)c1	-3	-11	3	-4	47	x	x
Cc1ccc(Cl)cc1NC(=O)C1C2CCC(O2)C1C(=O)O (stereo not given)	52*	-1	56*	-1	-6	10	16*
CCOc1ccccc1NC(=O)COC(=O)Cc1ccc(-c2ccccc2)cc1	21*	5	3	-3	3	16*	-3
Cc1nc(CS(=O)(=O)c2ccccn2)sc1C(=O)NNC(=O)c1ccccc1	6	0	1	-8	-13	x	x
COCCN(C(=O)COC(=O)c1cc2c(s1)CCCC2)c1c(N)n(Cc2ccccc2)c(=O)[nH]c1=O	4	1	-1	x	-14	x	x
CCOc1ccc(NCc2nnc(SCc3ccc(Cl)cc3)n2-c2ccccc2)cc1	18*	-6	3	-27	-7	1	3
COc1cnc(-c2ccccn2)nc1Oc1cccc(C(F)(F)F)c1	46*	38	4	26	-4	46*	1
COc1ccc(N2CCN(S(=O)(=O)c3ccc4c(c3)NC(=O)C(C)S4)CC2)cc1 (stereo not given)	0	-5	3	33	-16	x	x
CSCCC(NC(=O)c1ccccc1Cl)C(=O)NCC(c1ccco1)N1CCCCC1 (stereo not given)	45*	-4	-2	5	-12	-5	-2
O=C(N/N=C/c1ccc(O)cc1O)C(=O)N/N=C/c1ccc(O)cc1O	53*	4	-3	2	55	30*	-7
O=C(Oc1cccc2cccnc12)c1ccc(N2C(=O)C3C4CCC(C4)C3C2=O)cc1 (stereo not given)	0	3	3	-1	0	x	x
COc1cc(OC)cc(C(=O)/C=C2\Sc3ccccc3N2C)c1	-5	-12	3	3	2	x	x
COc1cc(CN(C2CCCCC2)S(=O)(=O)c2ccc(S(=O)(=O)N(C)C3CCCCC3)cc2)cc(OC)c1OC	19*	5	2	18	17	-2	-3
Oc1cc(-c2ccncc2)cc2cccnc12	x	x	x	46	x	x	x
O=C(CN1C(=O)C(=O)N(C2CCCC2)C1=O)Nc1ccc(N2CCOCC2)cc1	-8	2	-2	-2	-7	x	x
SMILES	PP1 counter	SKKanGAS inh	PP5 inh	Beta cell apopt	CSC inhib	PP1 inh confirm	PP5 counter
CCCn1c(=O)c(C(=O)NCCc2ccccc2)c(O)c2ccccc21	0	9	0	2	38	x	x
CCn1c(CSc2nc3ccccc3s2)nnc1SCC(=O)c1ccc(Cl)cc1	22*	5	-1	-9	0	4	1
Nc1cc(=O)[nH]c(SCC(=O)N2N=C(c3ccc4ccccc4c3)CC2c2ccccc2)n1 (stereo not given)	21*	18	-3	6	29	3	0
ClC(Cl)(Cl)c1nc(N/N=C/c2ccncc2)c2ccccc2n1	22*	10	1	x	0	18*	-3
CCCCn1c2ccccc2c2nnc(SCC(=O)NC3=NN=C(c4ccccc4)CS3)nc21	26*	20	2	60	0	27*	3
CC(C)C(=O)Nc1ncc(Cc2ccc(Cl)cc2)s1	7	-12	3	-3	-5	x	x
COc1ccc(O)c(/C=N/Nc2nc(Nc3ccccc3)nc(-n3nc(C)cc3C)n2)c1	21*	103*	5	96*	92*	25*	5
CCC1=NN=C(c2ccc(F)cc2)C(c2c[nH]c3ccccc23)N1O (stereo not given)	22*	1	3	x	-20	-4	-2
CN(C)c1ccc(C2CNC(c3ccc(Cl)c([N+](=O)[O-])c3)c3[nH]c4ccccc4c32)cc1 (stereo not given)	21*	15	4	7	x	17*	0
O=C(Cn1ncc2c([nH]c3ccccc32)c1=O)NCCc1ccc(Cl)cc1	18*	-2	3	-5	-5	21*	1
O=c1cc(-c2c(O)c3ccccc3n(Cc3ccccc3)c2=O)[nH][nH]1	29*	30	0	-10	15	5	2
COc1ccc(NC(=O)NNC(=O)COc2ccc3cc(Br)ccc3c2)cc1OC	25*	0	0	-5	-12	25*	-6
CCOC(=O)c1cc(-c2ccccc2)sc1NC(=O)C(C)N1C(=O)NC(C)(c2ccc(Cl)cc2)C1=O (stereo not given)	22*	30	4	2	4	11	1
O=C(Nc1cc(Cl)ccc1Cl)C1Cc2ccccc2O/C1=N\O (stereo not given)	x	3	x	-5	-7	x	x
CC(C)c1ccccc1NC(=O)CNCCc1ccc(C(F)(F)F)cc1	-1	4	6	-19	3	x	x
Cc1ccc(C2=NN(C(=O)c3cccs3)C(c3ccccc3O)C2)cc1 (stereo not given)	2	1	2	9	2	x	x
COc1ccc(C(=O)CSc2nc(N)nc(SC)c2C#N)cc1	27*	-6	2	2	-7	28*	0
CCOC(=O)c1csc(N/N=C2\CCc3ccccc32)n1	19*	3	3	-2	0	17*	-1
O=C1CCN(Cc2ccc([N+](=O)[O-])cc2)CCN1[C@H](CO)c1ccccc1	-8	1	-2	1	17	x	x

Compound activity: PubChem BioAssay, several laboratories
